Screens deposited in PubChem by National Center for Advancing Translational Sciences (NCATS).
IMPase inh: membrane-permeable compound that blocks inositol monophosphatase; CHO-M1 cells, IP1 accumulation, HTRF TR-FRET ratio; inhibition (IP1 accumulation), % at 46.1 µM; 120,000 tested, under 10 active; AID 901; active = well fitted curve in the direction sought with a large enough effect in the signal ratio, not every such curve was filed as active; inconclusive = small, poorly fitted or top-dose-only effect, or a change in a side signal; inactive = no such curve, though single readings can be large or run the other way; the % refers to the signal ratio;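 also: cells stimulated with carbachol in lithium chloride buffer; plate controls were DMSO basal wells for no effect and reference inhibitor wells for full effect; higher means more IMPase inhibition seen as more IP1 and lower FRET ratio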
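CHO-M1 cells (CHO stably expressing M1 receptor), compound up to 46 uM final, stimulated with carbachol (50 uM as added) in buffer with 50mM LiCl, pH 7.4, 30 min at 37C. Cytosolic IP1 read by TR-FRET; AC50 from Hill fits.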
KinaseGlo FLuc: Kinase-Glo luciferase inhibition (counter-screen); Q27757; Kinase-Glo luciferase, ATP luminescence, 8 min; Potency, µM (titrated, usually from 38.3 µM), for inactives: at the top dose activity change, negative = inhibition, actives largely listed as inhibitors; actives 0.28% (n = 200,000); active = well fitted inhibition curve with a large enough effect; inconclusive = small, poorly fitted or top-dose-only effect; also: potency is read from the fitted curve at half-maximal effect; nearly all actives have a fitted effect of over 60% in size
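Recombinant Kinase-Glo luciferase, 10 uM ATP (linear range), luciferin; imidazole pH 7.2 / KCl / MgCl2 / Tween / BSA buffer; 8 min RT; luminescence.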
ALDH1A1 block: ALDH1A1 (human) enzyme inhibition | Potency, µM (highest dose often 75.3 µM), without a hit: at the highest dose activity, negative = inhibition, usual class: inhibitors | Purified ALDH1A1, NADH fluorescence, propionaldehyde substrate | P00352 | actives 7.3% (n = 220,000);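 also: potency is read from the fitted curve at half-maximal effect; plate controls were no enzyme wells and a reference inhibitor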
Target sequence (P00352 whole entry, looked up): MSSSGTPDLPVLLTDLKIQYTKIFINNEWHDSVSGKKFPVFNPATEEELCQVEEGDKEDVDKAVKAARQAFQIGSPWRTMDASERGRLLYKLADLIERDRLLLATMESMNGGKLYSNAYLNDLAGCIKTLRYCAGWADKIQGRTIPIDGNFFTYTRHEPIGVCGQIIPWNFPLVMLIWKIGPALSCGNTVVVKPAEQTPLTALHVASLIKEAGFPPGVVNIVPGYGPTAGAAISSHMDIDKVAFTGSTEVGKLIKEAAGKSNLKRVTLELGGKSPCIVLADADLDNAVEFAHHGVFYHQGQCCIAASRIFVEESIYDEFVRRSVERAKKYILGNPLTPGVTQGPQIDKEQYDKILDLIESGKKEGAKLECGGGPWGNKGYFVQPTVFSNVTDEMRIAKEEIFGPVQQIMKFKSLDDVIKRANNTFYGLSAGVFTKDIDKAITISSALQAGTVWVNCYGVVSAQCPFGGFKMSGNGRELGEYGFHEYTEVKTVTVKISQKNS
Lamin A splicing: LMNA splicing modulation. HeLa LMNA splicing GFP/RFP minigene ratio, 48 h. Potency, µM (series often up to 46.1 µM), for inactives: at the top dose ratio change, negative = inhibition, actives largely listed as inhibitors. actives 0.01% (n = 200,000); active = well fitted inhibition curve with a large enough effect in the signal ratio, with a control signal flat, not every such curve was filed as active; inconclusive = small, poorly fitted or top-dose-only effect, or effect the other way, or a change in a side signal; the % refers to the signal ratio; also: potency is read from the fitted curve at half-maximal effect
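Read-out is the ratio of GFP to DsRed2 object intensity, acquired by 488 nm laser-scanning cytometry on HeLa lamin A-EGFP minigene reporter cells. Compound incubation 48 hrs at 37 °C in Opti-MEM with 2% FBS; DMSO 0.5% final.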
HPGD inh: blocks human HPGD enzyme activity | purified HPGD, NADH fluorescence kinetic, PGE2 substrate | Potency, µM, for inactives: at the highest dose activity change, negative = inhibition, most hits filed as inhibitors | P15428 | actives 4.3% (n = 150,000); also: potency is read from the fitted curve at half-maximal effect
Target sequence (P15428 whole entry, looked up): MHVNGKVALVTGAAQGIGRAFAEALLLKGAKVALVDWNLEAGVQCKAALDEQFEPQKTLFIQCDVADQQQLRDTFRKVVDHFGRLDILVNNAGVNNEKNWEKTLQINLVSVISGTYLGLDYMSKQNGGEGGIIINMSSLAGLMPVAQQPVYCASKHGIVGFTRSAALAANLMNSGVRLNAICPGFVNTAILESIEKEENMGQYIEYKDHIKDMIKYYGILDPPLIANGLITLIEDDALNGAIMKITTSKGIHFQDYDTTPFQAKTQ
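20 nM HPGD preincubated 15 min at room temperature with compound in 50 mM Tris-HCl pH 8, 0.01% Tween 20. Started with 1 mM NAD+ and 30 uM prostaglandin E2; NADH fluorescence (360/450 nm) read 5 times over 30-s intervals, last minus first.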
PNC assembly inh: perinucleolar compartment assembly inhibition. PC3M PTB-GFP, PNC prevalence imaging, 16 h; active compounds read low. activity change (PNC), negative = inhibition, % at 10 µM. actives 3.1% (n = 140,000);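 active = readout at or below -70, meaning at least 70% loss of cells showing the perinucleolar compartment, a nuclear body marking cancer cells; inconclusive = readout between -30 and a set limit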;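 also: plate controls were DMSO wells for no effect and camptothecin positive control wells for full effect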
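Read-out is percentage of cells bearing a perinucleolar compartment, from automated 20x imaging of fixed, Hoechst-stained PC3M PTB-GFP cells. Cells were seeded 4 h, then exposed 16 h to compound (23 nl of library stock) in duplicate plates.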
An asterisk follows results filed as active; u = inconclusive; x = not tested or not shown; ! = repeats disagree; [ ] = dose if it differs, or a comment. Only some compounds are listed: those with a hit (about 10% of all), similar ones and a draw of the others. Unless noted, calls follow the shape of the dose curve; as a rule, active = well fitted inhibition curve with a large enough effect (not every such curve was filed as active); inconclusive = small, poorly fitted or top-dose-only effect, or another doubt; inactive = no such curve, though single readings can be large or run the other way. Unless noted, % is scaled to controls: 0 for no effect and ±100 for the full control effect.

SMILES | IMPase inh | KinaseGlo FLuc | ALDH1A1 block | Lamin A splicing | HPGD inh | PNC assembly inh
CC(C)N[C@@H](C)Cc1ccc(I)cc1 | 11 | x | x | x | x | x
O=P(Nc1cccnc1)(Oc1ccccc1)Oc1ccccc1 | x | -5% | -17% | 3% | -11% | u
CC(=O)O.CC(=O)O.[Cd] | x | -2% | 13µM* | u | -11% | x
CCN1C(=O)C(=Cc2cc(C)n(C3CC3)c2C)C(=O)N(CC)C1=S | -8 | -3% | 10µM* | -8% | -19% | 3
c1ccc(C[N+]23CN4CN(CN(C4)C2)C3)cc1 | x | 0%[7.66 µM] | -3%[13.5 µM] | x | -4% | x
O=C(O)/C=C\C(=O)Nc1ccc(Oc2ccc(Br)cc2)cc1 | x | -2% | 1.4µM* | 22%[46 µM] | x | x
Cc1cc(C=C2C(=O)N(C)C(=S)N(C)C2=O)c(C)n1C1CCCC1 | 1 | -4% | 22µM* | 0% | -13% | 58
CCCCn1c(O)c(C(CC)=NCCN2CCCCC2)c(=O)[nH]c1=O | 11 | 13% | u | 9% | -10% | -89*
CCOC(=O)N1CCN(Cc2ccccc2F)CC1 | -5 | 3% | 14µM* | 7% | -1% | 9
C[C@@H]1CC[C@@]2(OC1)O[C@H]1[C@@H](O)[C@H]3[C@@H]4CC[C@H]5C[C@@H](O[C@@H]6O[C@H](CO)[C@H](O[C@@H]7O[C@H](CO)[C@@H](O)[C@H](O[C@@H]8OC[C@@H](O)[C@H](O)[C@H]8O)[C@H]7O[C@@H]7O[C@H](CO)[C@@H](O)[C@H](O[C@@H]8O[C@H](CO)[C@@H](O)[C@H](O)[C@H]8O)[C@H]7O)[C@H](O)[C@H]6O)[C@H](O)C[C@]5(C)[C@H]4CC[C@]3(C)[C@H]1[C@@H]2C | x | x | 20µM* | x | -5% | x
O=C(O)CBr | x | x | -13% | x | -3% | x
CCN1C(=O)C(=C2C=C(C)OC(C)=C2)C(=O)N(CC)C1=S | x | 3% | 6% | x | x | x
CCCCC/C=C\C/C=C\CCCCCCCC(=O)NCCO | x | 0% | 8% | x | -2% | x
CCC(=NCc1ccc2c(c1)OCO2)c1c(O)n(C2CCCCC2)c(=O)[nH]c1=O | 9 | -1% | 13µM* | -14% | -29% | -83*
Cc1cccc(N2C(=O)NC(=O)/C(=C\c3ccc4c(c3)CCCN4Cc3ccccc3)C2=O)c1 | x | -2% | 0.18µM* | -6% | 7.1µM* | -2
Cc1cc(/C=C2\C(=O)NC(=S)N(C)C2=O)c(C)n1C1CCCCC1 | -2 | -3% | -8% | -8% | -1% | u
CCSC(=O)Cl | x | x | u | x | -9% | x
O=c1[nH]c(=O)n(CC2CCCO2)c(O)c1/C=C1\C=Nc2ccccc21 (stereo not drawn) | x | -1% | 14µM* | -14% | -24% | u
O=C1CN=C(c2ccccc2)c2cc(Br)ccc2N1Cc1cc(=O)n2ccccc2n1 | x | -1% | u | -7% | -14% | -88*
CCOC(=O)c1ccc(NC(c2ccc(N(C)C)cc2)P(=O)(OC(C)C)OC(C)C)cc1 (stereo not drawn) | x | -6% | u | -22%[46 µM] | x | x
Cc1nccc2c1[nH]c1ccccc12 | -5 | 0% | u | -3% | u | x
O=C(O)C1Sc2[nH]c(=O)sc2C2c3cc(Cl)ccc3OC(=O)C12 (stereo not drawn) | 3 | -1% | 13µM* | 0% | u | -6
CCn1c(N)c(C(=O)NC)sc1=S | -3 | -2% | 2.8µM* | 3% | 3.5µM* | u
CCN1C(=O)C(=Cc2ccc(C)s2)C(=O)N(CC)C1=S | x | -9% | 7.1µM* | u | 8.9µM* | 50
C[C@@H]1[C@@H](C)N1C[C@H](O)Cn1ccnc1[N+](=O)[O-] (stereo partly drawn) | x | 2%[7.66 µM] | 11%[13.5 µM] | x | -13% | x
SMILES | IMPase inh | KinaseGlo FLuc | ALDH1A1 block | Lamin A splicing | HPGD inh | PNC assembly inh
O=c1c2ccccc2nc(/C=C/c2cccnc2)n1Cc1ccccc1 | x | -1% | 5µM* | x | x | x
N#CSCC(=O)N1c2ccccc2CCc2ccccc21 | x | 2% | 0.79µM* | u | 18µM* | u
CCn1cnc2c(Nc3cccc(Cl)c3)nc(N[C@@H]3CCCC[C@H]3N)nc21 | 6 | x | x | x | x | x
COc1cccc(-c2cc(C(F)(F)F)n3nc(C(=O)N4CCC5(CC4)OCCO5)cc3n2)c1 | -1 | -1% | 13µM* | -1% | 11µM* | -19
CC(C)[C@H](CO)Nc1nc(Nc2cccc(Cl)c2)c2ncn(C(C)C)c2n1 | 1 | 1% | u | x | -19% | x
[N-]=[N+]=CC(=O)CC[C@H](N)C(=O)O | x | -1%[7.66 µM] | 3%[13.5 µM] | x | -5% | x
CC(=O)CCc1ccccc1 | x | x | 25µM* | x | -11% | x
COc1ccc(/C=C2/C(=O)NC(=O)N(c3ccc(C)c(C)c3)C2=O)cc1CN1C(=O)c2ccccc2C1=O | -5 | 3% | 7.9µM* | -9% | 10µM* | -15
CN(C)C(Cc1ccccc1)C(=O)c1ccc(-c2ccccc2)cc1 (stereo not drawn) | -4 | -3% | u | -14% | -27% | -14
COC(=O)[C@H](N)CCCN=C(N)N[N+](=O)[O-] | 6 | x | x | x | x | x
O=C(O)/C=C\C(=O)O | x | x | 7% | x | -2% | x
CCOCN(C(=O)CCl)c1c(C)cccc1CC | x | -3% | 32µM*! | -5% | -5% | x
CCN(CC)C(=O)c1ccc(NC(=O)COc2ccc([N+](=O)[O-])cc2Cl)cc1 | x | 2% | -14% | u | 0.5µM* | -28
[N-]=[N+]=NCC(=O)c1c[nH]c(=O)[nH]c1=O | x | -12%[7.66 µM] | -6%[13.5 µM] | x | -13% | x
CCCCCCCCOC(=O)c1ccccc1C(=O)OCCCCCCCC | x | x | 25µM* | u | -10% | x
O=C1NC(=O)N(Cc2ccccc2)C(=O)/C1=C\N1CCCc2ccccc21 | x | -3% | -2% | -6% | u | u
COC(=O)NC(=S)Nc1ccccc1NC(=S)NC(=O)OC | x | -1% | 10µM* | u | -15% | x
CC/C(=N\Nc1ccccc1)c1c(O)[nH]c(=O)[nH]c1=O | x | x | -1% | x | x | x
CCC(C)n1c(O)c(/C=N/Nc2ccccc2)c(=O)[nH]c1=S (stereo not drawn) | x | -2% | 3.5µM* | u | -23% | -24
O=c1ccc2cc(O[C@H]3OC(CO)C(O)C(O)C3O)c(O)cc2o1 (stereo partly drawn) | x | -12% | u | x | u | x
O=C1NC(=O)C(C(CC(=O)c2ccccc2)c2ccccc2)C(=O)N1 (stereo not drawn) | x | -2% | 0.1µM* | 19%[46 µM] | x | x
Cc1cc(C)cc(OP(=O)(Oc2cc(C)cc(C)c2)Oc2cc(C)cc(C)c2)c1 | x | x | u | x | -14% | x
C[N+]1(C)CCO[C@@](O)(c2ccc(-c3ccc([C@]4(O)C[N+](C)(C)CCO4)cc3)cc2)C1 | 1 | x | x | x | x | x
Cc1ccc(N2C(=O)NC(=O)/C(=C\c3cccn3C(C)(C)C)C2=O)cc1 | x | -1% | 0.56µM* | 11%[46 µM] | x | x
CC(C)c1cc2c(c(O)c1O)[C@@]1(C(=O)O)CCCC(C)(C)[C@@H]1CC2 | x | 1%[39.9 µM] | 14µM* | x | 16µM* | x
CN(C)CCCc1cccnc1 | x | -4%[7.66 µM] | 2%[13.5 µM] | x | -7% | x
